Calls of active or inactive are those of the source.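 Rule for the calls, unless noted: active = inhibition above 20% together with a positive visual image hit; inconclusive = visual image hit but inhibition not above 20%; inactive = no visual image hit.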
Columns and labels:
[1] = inhibitors of TNFa-induced NFkB p65 translocation, primary screen, imaging, HUVEC, MLSMR starter and 10KST1 sets (AID 438); settings: HUVEC TNFa-induced p65 nuclear translocation; cell count: measured here: nuclei count (cytotoxicity indicator), at 2.08 µM; inhibition: at 2 µM, stronger effect = higher value, 0% TNFa-plus-vehicle, 100% no-TNFa wells;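 note: compound added about 3h40 before a 20 min TNFalpha stimulation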;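 for inhibition: signal is the nuclear over cytoplasmic p65 intensity ratio per well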
[2] = inhibitors of mutant huntingtin aggregation, primary screen, imaging, exon1htt(103Q)mCFP cells, high-content imaging (AID 483;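 active = visual image review flags a hit and inhibition of aggregation exceeds 20%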;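 note: compound exposure lasted 3 days before fixation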;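 for nuclei count: percent of the per-plate median nuclei count of sample wells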); settings: exon1htt(103Q)mCFP cell line, aggregate imaging, at 2 µM; inhibition of aggregation: stronger effect = higher value; nuclei count: measured here: cell count, toxicity
[3] = inhibitors of E-selectin induction by TNFa, primary screen, imaging, HUVEC, immunofluorescence, MLSMR starter and 10KST1 sets (AID 487;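 active = visually confirmed hit in the image check and inhibition above 20%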;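 for inhibition: signal is fraction of cell area covered by stained E-selectin grains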;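 for nuclei count: 100% = median nuclei count of all wells on the same plate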); settings: HUVEC TNFalpha-induced E-selectin immunofluorescence imaging, at 2 µM; inhibition: stronger effect = higher value; nuclei count: measured here: cell number, toxicity
[4] = target: Voltage-gated potassium channel subunit beta-2 (Rattus norvegicus) (UniProt P62483); assay: KvBeta enzyme negative modulators, primary screen, biochemical, NADPH fluorescence (AID 622;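 active = fluorescence slope higher than the sample average by over 3 SD, cut at about -0.22 in these data, passing the limit was not always enough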;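 note: slope of raw intensity against log time taken from 70 to 1610 s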); settings: recombinant KvBeta, 4-cyanobenzaldehyde reduction, at 10 µM, stronger effect = higher value
[5] = target: Voltage-gated potassium channel subunit beta-2 (Rattus norvegicus) (UniProt P62483); assay: KvBeta positive modulators, primary screen, biochemical, NADPH fluorescence (AID 623;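 active = NADPH fluorescence slope more negative than the mean of all samples by about 3 SD, 99.7% confidence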;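 note: fluorescence intensity change per second fitted from 20 to 320 s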); settings: Recombinant KvBeta, NADPH fluorescence decrease slope, 10 min; at 10 µM; stronger effect = lower value
[6] = target: Alpha-2C adrenergic receptor (Homo sapiens) (UniProt P18825); assay: modulators of alpha2C/GIRK thallium flux, primary screen, cell-based, HEK293 alpha2C/GIRK1/2 (AID 624;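 active = fluorescence slope after compound addition differing from the mean of all screened samples at 99.7% confidence, in either direction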;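 note: slope of fluorescence ratio to pre-addition baseline per second over 15 to 24 s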); settings: thallium flux BTC fluorescence, at 10 µM, actives lie on both sides
[7] = inhibitors of Sendai virus-induced IRF3 signaling, primary screen, TLR/RLR signaling modifier project, cell-based, Sendai virus stimulus, luciferase, 10K MLSCN set (AID 602276;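 active = inhibition at or above 50% at 10 µM; inactive = inhibition below 50%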;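 note: firefly luciferase from ISG56 promoter only with Renilla not read in this screen; 0% = Sendai virus plus DMSO and 100% = medium plus DMSO without virus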); settings: HEK293 RL24 IRF3 luciferase reporter, at 10 µM, stronger effect = higher value
[8] = inhibitors of poly I:C-induced TLR3 signaling, primary screen, cell-based, poly I:C stimulus, luciferase, 10K MLSCN set (AID 602277;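 active = inhibition of the reporter signal at or above 50%; inactive = inhibition below 50%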); settings: HEK293-TLR3 RL24 IRF3 luciferase reporter, at 10 µM, stronger effect = higher value

Sequence of Voltage-gated potassium channel subunit beta-2 (Rattus norvegicus) (P62483 whole entry, looked up): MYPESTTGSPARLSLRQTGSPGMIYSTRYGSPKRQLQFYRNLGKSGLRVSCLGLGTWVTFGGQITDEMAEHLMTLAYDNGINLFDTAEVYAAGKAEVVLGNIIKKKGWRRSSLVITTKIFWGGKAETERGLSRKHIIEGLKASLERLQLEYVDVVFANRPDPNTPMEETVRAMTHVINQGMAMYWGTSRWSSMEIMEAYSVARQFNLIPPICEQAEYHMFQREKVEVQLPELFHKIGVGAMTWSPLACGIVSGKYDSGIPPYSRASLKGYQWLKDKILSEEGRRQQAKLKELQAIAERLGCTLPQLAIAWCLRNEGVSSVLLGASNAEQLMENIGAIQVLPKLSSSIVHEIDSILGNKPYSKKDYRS
Sequence of Alpha-2C adrenergic receptor (Homo sapiens) (P18825 whole entry, looked up): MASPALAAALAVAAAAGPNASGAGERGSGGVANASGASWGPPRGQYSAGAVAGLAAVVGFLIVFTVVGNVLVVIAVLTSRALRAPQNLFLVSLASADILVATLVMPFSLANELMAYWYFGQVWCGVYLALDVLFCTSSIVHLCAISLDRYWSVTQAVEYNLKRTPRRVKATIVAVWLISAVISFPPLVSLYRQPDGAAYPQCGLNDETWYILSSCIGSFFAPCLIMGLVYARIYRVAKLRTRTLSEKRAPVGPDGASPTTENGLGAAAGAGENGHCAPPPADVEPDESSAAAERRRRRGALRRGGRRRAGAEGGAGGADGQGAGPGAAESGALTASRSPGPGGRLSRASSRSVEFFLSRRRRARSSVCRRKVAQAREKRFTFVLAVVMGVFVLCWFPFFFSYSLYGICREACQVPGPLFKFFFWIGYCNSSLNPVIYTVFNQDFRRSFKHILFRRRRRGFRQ

Row | SMILES | cell count [1] | inhibition [1] | inhibition of aggregation [2] | nuclei count [2] [%] | inhibition [3] | nuclei count [3] [%] | fluorescence slope [4] | NADPH fluorescence slope [5] | slope [6] | inhibition [7] | inhibition [8]
1 | CCC(CO)Nc1ncnc2c1cnn2-c1ccc(Cl)cc1 (centres undefined) | 550 | 10% (inactive) | 7.5% (inactive) | 101 | 10.3% (inactive) | 111 | -0.54 (inactive) | -1.3e-05 (inactive) | 0.00667 (inactive) | 38.4% (inactive) | -14% (inactive)
2 | COc1ccc(C(c2nnnn2C2CCCC2)N2CCN(C3CCCC3)CC2)cc1OC (centres undefined) | 263 | 17.5% (inactive) | 8.8% (inactive) | 104 | 2% (inactive) | 88.5 | -0.512 (inactive) | -0.000149 (inactive) | 0.00468 (inactive) | 12.8% (inactive) | 18.8% (inactive)
3 | CCCCOC(=O)n1c(SCC(=O)N(CC)CC)nc2ccccc21 | 307 | 5.3% (inactive) | 1.4% (inactive) | 107 | 10% (inactive) | 106 | -0.585 (inactive) | -3.7e-07 (inactive) | 0.00671 (inactive) | -15.8% (inactive) | -54.6% (inactive)
4 | COCCn1nnnc1C(c1cc2cc(OC)ccc2[nH]c1=O)N1CCC(Cc2ccccc2)CC1 (centres undefined) | 247 | -3.5% (inactive) | -2.5% (inactive) | 88.5 | -39.9% (inactive) | 117 | -0.359 (inactive) | 1.6e-05 (inactive) | 0.00322 (inactive) | 14.4% (inactive) | 30.6% (inactive)
5 | Cc1ccnc(SCCn2c(N3CCCCC3)nc3c2c(=O)n(C)c(=O)n3C)n1 | 249 | 4.4% (inactive) | -9.4% (inactive) | 93.5 | -49.1% (inactive) | 107 | -0.319 (inactive) | 1.8e-05 (inactive) | 0.00339 (inactive) | 10.1% (inactive) | 36.5% (inactive)
6 | O=c1c(CN2CCN(Cc3ccccc3)CC2)coc2ccc(Cl)cc12 | 463 | -1.6% (inactive) | -1.1% (inactive) | 113 | -69.1% (inactive) | 125 | -0.41 (inactive) | -0.000112 (inactive) | 0.00599 (inactive) | -2.78% (inactive) | 4.22% (inactive)
7 | Cc1ccc(C(c2sc3ncnn3c2O)N2CC(C)CC(C)C2)cc1 (centres undefined) | 628 | -2.4% (inactive) | 14.8% (inactive) | 80.8 | -22.9% (inactive) | 101 | -0.58 (inactive) | -5.6e-05 (inactive) | 0.00795 (inactive) | 10.9% (inactive) | 35.9% (inactive)
8 | CCOC(=O)c1cccc(NC2c3ccccc3C(=O)N2Cc2ccco2)c1 (centres undefined) | 700 | -2.3% (inactive) | 10.2% (inactive) | 117 | -10.9% (inactive) | 119 | -0.554 (inactive) | -4.1e-05 (inactive) | 0.00706 (inactive) | 6.59% (inactive) | 17.6% (inactive)
9 | CCOC(=O)CSc1ncnc2c1cnn2-c1ccc(C)cc1 | 296 | 2.4% (inactive) | -24.2% (inactive) | 108 | -3.4% (inactive) | 129 | -0.581 (inactive) | -2e-05 (inactive) | 0.00447 (inactive) | 22.8% (inactive) | 21.8% (inactive)
10 | COc1ccc(C(=O)N(CCN2CCOCC2)CC(=O)NC2CCCC2)cc1OC | 402 | 0.5% (inactive) | -20.8% (inactive) | 108 | -41.4% (inactive) | 109 | -0.597 (inactive) | -5.3e-05 (inactive) | 0.00354 (inactive) | -8.79% (inactive) | -6.82% (inactive)
11 | CCOC(=O)CCCOC(=O)c1ccc(S(=O)(=O)N(C)C)cc1 | 374 | -12.5% (inactive) | 2.8% (inactive) | 67.5 | -8.8% (inactive) | 106 | -0.454 (inactive) | -4.3e-05 (inactive) | 0.00644 (inactive) | 0.818% (inactive) | 10.6% (inactive)
12 | CCOCCCNC(=O)C1CCC(CNS(=O)(=O)c2cccc3nsnc23)CC1 (centres undefined) | 808 | 6.8% (inactive) | -28.4% (inactive) | 103 | -19.9% (inactive) | 119 | -0.476 (inactive) | -4.4e-05 (inactive) | 0.00547 (inactive) | 8.12% (inactive) | 22.9% (inactive)
13 | NC(=O)c1cccc2c1C(=O)N(C1CCCCC1)C2 | 836 | -0.6% (inactive) | -14.1% (inactive) | 91.2 | -26.1% (inactive) | 117 | -0.569 (inactive) | -1.8e-05 (inactive) | 0.00605 (inactive) | 5.66% (inactive) | 24.7% (inactive)
14 | COc1cccc(C(=O)OCn2nnc3ccccc3c2=O)c1OC | 750 | -25% (inactive) | 21% (inactive) | 99.5 | -17.8% (inactive) | 103 | -0.441 (inactive) | -2.9e-05 (inactive) | 0.00547 (inactive) | 11.8% (inactive) | 28.8% (inactive)
